Shown are actives, neighbours in structure and some others; about 12% of the full set was active somewhere.
Pf growth 48h: inhibits P. falciparum growth in the first generation, 48 h. P. falciparum luciferase growth in erythrocytes, 48 h. hit rate 5.9% among 310,000. AID 504832. Potency, µM (top dose mostly 28.7 µM), without a hit: at the highest dose activity change, negative = inhibition, most hits filed as inhibitors; also: % is scaled to controls: 0 for no effect and ±100 for the full control effect
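Erythrocytes infected with P. falciparum carrying an integrated firefly luciferase reporter (2% hematocrit, 0.1% parasitemia final) were exposed to compounds in RPMI 1640 with 0.5% Albumax at 37 C, 5% CO2. Growth inhibition was scored as reduced luminescence.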
Pf growth 96h: P. falciparum growth inhibition at 96 hours. hit rate 6.9% among 320,000. P. falciparum luciferase reporter growth, 96 h. Potency, µM (highest dose often 28.7 µM), inactives show top-dose activity change, negative = inhibition, usual class: inhibitors; also: % is scaled to controls: 0 for no effect and ±100 for the full control effect
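Two parasite generations (96 h, 37 C, 5% CO2) of compound exposure in infected erythrocytes (0.05% parasitemia, 2% hematocrit). Luciferase-reporter P. falciparum; decreased luminescence indicates inhibited growth, aimed at apicoplast-acting delayed death.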
SARS PLP yeast: inhibitors of SARS-CoV papain-like protease in yeast. S. cerevisiae expressing SARS-CoV PLpro, growth rescue. Potency, µM (titrated, usually from 32.9 µM), for inactives: at the top dose activity, positive = growth rescue, usual class: activators. hit rate 0.19% among 330,000. AID 485353; calls by dose curve; also: 0% is about no effect; nearly all actives have a fitted effect of over 55% in size
AmpC detergent: AmpC beta-lactamase inhibition with detergent present | hit rate 0.041% among 370,000 | AmpC hydrolysis of nitrocefin, absorbance 480 nm, 0.01% Triton | P00811 | Potency, µM (doses to about 114 µM), inactives show at the highest dose activity change, negative = inhibition, hits mostly inhibitors | AID 485294;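 also: 0% = no-compound wells and -100% = no-enzyme wells; nearly all actives have a fitted effect of over 25% in size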
Target sequence (P00811 whole entry, looked up): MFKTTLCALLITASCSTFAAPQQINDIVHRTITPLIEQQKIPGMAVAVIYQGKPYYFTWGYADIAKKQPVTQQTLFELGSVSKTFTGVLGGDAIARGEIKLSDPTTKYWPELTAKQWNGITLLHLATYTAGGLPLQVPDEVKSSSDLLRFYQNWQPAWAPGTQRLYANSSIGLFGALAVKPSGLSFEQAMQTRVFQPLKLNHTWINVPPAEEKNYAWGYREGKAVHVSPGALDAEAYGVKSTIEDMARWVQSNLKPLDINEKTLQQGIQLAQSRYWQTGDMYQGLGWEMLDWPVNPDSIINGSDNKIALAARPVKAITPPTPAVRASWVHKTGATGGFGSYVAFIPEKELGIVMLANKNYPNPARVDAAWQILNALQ
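AmpC (5.3 nM in the dispensed reagent) in 20 mM phosphate pH 7.0 with 0.01% (detergent screen) or 0.0001% Triton X-100 was preincubated with compounds for 15 min at room temperature. Nitrocefin was then added from an 800 uM solution, and hydrolysis was followed at 480 nm.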
Sm TGR block: inhibitors of Schistosoma mansoni thioredoxin glutathione reductase; purified TGR, DTNB reduction, TNB absorbance 405 nm; Potency, µM (series often up to 114 µM), for the others: at the highest dose activity change, negative = inhibition, most hits filed as inhibitors; hit rate 3% among 360,000; AID 485364; also: % is scaled to controls: 0 for no effect and ±100 for the full control effect; nearly all actives have a fitted effect of over 60% in size
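First, TGR (20 nM dispensed) and NADPH were mixed with compound. Second, a 15 min room-temperature incubation followed. Third, further NADPH and then DTNB were added to start the reaction. Finally, TNB absorbance was monitored kinetically.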
AmpC no deterg: AmpC beta-lactamase inhibition without detergent; AmpC nitrocefin hydrolysis, absorbance 480 nm, 0.0001% Triton; Potency, µM (doses to about 57.1 µM), without a hit: at the top dose activity change, negative = inhibition, actives largely listed as inhibitors; AID 485341; hit rate 0.52% among 330,000; P00811;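 also: plate controls were no compound for no effect and no enzyme for full effect; nearly all actives have a fitted effect of over 20% in size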
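20 mM phosphate pH 7.0 + 0.01% (detergent screen) or 0.0001% Triton X-100; 5.3 nM AmpC reagent; cpd preinc 15 min RT; nitrocefin (800 uM stock) to start; A480 q20 s × 4 min; Activity was normalised to no-enzyme and no-compound control wells.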
Starred values were filed as active, the others as inactive; ? = inconclusive; . = no result given; [ ] = another dose, or the depositor's remark. Unless noted, calls follow the shape of the dose curve; as a rule, active = well fitted curve in the direction sought with a large enough effect; inconclusive = small, poorly fitted or top-dose-only effect, or another doubt; inactive = no such curve, though single readings can be large; an effect the other way counts as inactive or inconclusive. Potency is read from the fitted curve at half-maximal effect.

SMILES | Pf growth 48h | Pf growth 96h | SARS PLP yeast | AmpC detergent | Sm TGR block | AmpC no deterg
CC1CCN(S(=O)(=O)c2ccc3c(c2)CCC(=O)N3CC(=O)Nc2cccc(C#N)c2)CC1 | 11.7µM* | ? | 1.9% | 4.4% | 9.7% | ?
CC[C@]1(O)C[C@H]2CN(CCc3c([nH]c4ccccc34)[C@@](C(=O)OC)(c3cc4c(cc3OC)N(C=O)[C@H]3[C@@](O)(C(=O)OC)[C@H](OC(C)=O)[C@]5(CC)C=CCN6CC[C@]43[C@@H]65)C2)C1 | 0.0849µM* | 9.53µM* | . | . | . | .
C#CCOCCOCCOCCNc1nc(N2CCN(C(=O)CCCCCCCCCCNC(=O)[C@H](CCCCN)n3cc(CCO)nn3)CC2)nc(N2CCN(C(=O)CCCCCCCCCCNC(=O)[C@H](CCCCN)n3cc(C[C@@H](C)CC)nn3)CC2)n1 | 7.38µM* | ? | 4.1% | 5.6% | 50.1µM* | 285.8%
COc1ccc(/C=C2/C(=O)N(Cc3ccco3)C(=O)N(C(C)C)C2=O)cc1 | 0.2% | -4.6% | 3.7% | -7.2% | -2.2% | -28.0%
N#CC1=C(N)Oc2c(ccc3cccnc23)C1c1ccccc1 (configuration not stated) | 13.1µM* | ? | 0.3% | 5.8% | 39.8µM* | -4.4%
CC1CCN(c2nc3ccc(C(=O)O)cc3s2)CC1 | 1.17µM* | -12.1% | -16.2% | -6.4% | 0.0% | -4.0%
COc1cccc(CN2CCNC(=O)C2CC(=O)NCCN2CCCCC2=O)c1 (configuration not stated) | 9.8% | 10.4µM* | -0.8% | 6.6% | ? | 32.4%
Cc1ccc2c(c1)c1c(c(=O)n(-c3ccccc3)c(=O)n1CC(=O)c1ccc(F)cc1)n2C | . | . | . | -0.2% | 2.1% | .
CCOc1ccccc1NC(=O)n1ncc2cc(Cl)ccc21 | . | . | . | -6.1% | -15.1% | .
N#CCc1ccc(C(=O)c2ccccc2F)s1 | -23.1% | ? | -0.3% | -3.1% | 1.0% | 0.794µM*
CCN(C(=O)c1ccc(NC(=O)c2ccco2)cc1)c1ccccc1 | ? | 9.28µM* | -4.8% | 2.2% | -0.7% | -0.8%
CC(/C=C/c1ccco1)=N\NC(=O)COc1ccc(C)c(C)c1 | 30.9% | 3.0% | -2.8% | 6.6% | 7.08µM* | -1.9%
O=[N+]([O-])c1ccc(NC(=S)NCc2ccc(F)cc2)cc1 | ? | 4.15µM* | -23.1% | -5.8% | ? | -54.2%
Cc1ccc(N(CC(=O)N2CCN(c3cc(C)ccc3C)CC2)S(=O)(=O)c2c(C)nn(C)c2C)cc1 | . | . | . | 1.7% | -3.5% | .
CCOC(=O)c1sc(NC(=O)CN2C(=O)NC3(CCCCCCC3)C2=O)c(C(=O)OCC)c1C | 8.28µM* | 9.28µM* | 1.0% | -5.7% | 4.3% | -22.3%
CCOC(=O)c1c(C)nc2c(c1-c1ccc(Cl)cc1)C(=O)CC(C)(C)C2 | ? | 119.3% | 10.3% | -14.2% | -9.2% | 106.2%
Cn1cnc([N+](=O)[O-])c1Sc1nc2ccccc2[nH]1 | ? | ? | 0.2% | 6.1% | 1.41µM* | -1.8%
N#Cc1ccc2[nH]cc(CCO)c2c1 | 10.9% | 30.5% | 3.2% | ? | -4.1% | -8.6%
CCOc1cccc2cc(C(=O)N3CCOCC3)c(=O)oc12 | 16.2% | 11.7µM* | 5.1% | -16.0% | -16.1% | 1.5%
CCCN(CCC)S(=O)(=O)c1ccc(C(=O)NCc2n[nH]c(=S)n2-c2ccc(Cl)c(Cl)c2)cc1 | ? | -24.5% | 0.6% | -3.8% | -3.8% | -6.4%
CC1CCN(C2(O)C(=O)Nc3ccc(Cl)cc32)CC1 (configuration not stated) | 16.8% | 51.3% | -2.9% | ? | 3.2% | -42.9%
Cc1ccc(S(=O)(=O)Nc2ccccc2N(C)S(=O)(=O)c2ccc(C)cc2)cc1 | ? | ? | -3.6% | -7.6% | -1.6% | -30.3%
C=CCN1C(=O)/C(=c2\sc3nc(=O)c(Cc4ccc(OC)c(OC)c4)nn3c2=O)c2ccccc21 | -2.2% | -7.8% | -0.1% | -5.8% | 0.631µM* | -35.5%
CCCCOc1ccc(/C=N/NC(=S)Nc2cccc(C)c2C)cc1 | ? | . | 12.1% | -2.6% | -13.9% | -36.6%
N#Cc1ccc(/C=N/N=C(N)N)cc1 | ? | . | 10.2% | -7.1% | 22.5% | -23.8%
SMILES | Pf growth 48h | Pf growth 96h | SARS PLP yeast | AmpC detergent | Sm TGR block | AmpC no deterg
O=C(NCCN1CCOCC1)c1ccc(Cl)c(S(=O)(=O)NCc2ccccc2)c1 | . | . | 0.9% | . | . | -15.4%
CSCCC(NC(=O)c1ccccc1)C(=O)NCCCn1nc(C)cc1C (configuration not stated) | 12.2% | -9.1% | -2.0% | 5.7% | 1.1% | 24.4%
COc1ccc(OC)c(CNC(=O)C2CCN(S(=O)(=O)N3CCC(C)CC3)CC2)c1 | 1.4% | 11.7µM* | -0.7% | -8.2% | -8.7% | 39.2%
Cc1ccc(NC(=O)c2cccc(N3C(=O)C4C5C=CC(C5)C4C3=O)c2)cc1C (configuration not stated) | -20.8% | 11.7µM* | 1.7% | -1.1% | -4.4% | 34.3%
CCN(CC)CCN1C(=O)C(=O)/C(=C(/O)c2c(C)[nH]c(C(=O)OC)c2C)C1c1ccc(C)o1 (configuration not stated) | 30.4% | 53.6% | -0.4% | 3.1% | 20µM* | 2.5%
Nc1cccc(Nc2ccccc2)c1 | 22.5% | ? | 0.9% | 2.5% | 39.8µM* | -23.2%
COc1ccc(NC(=O)c2nc[nH]c2C(=O)N[C@@H](C)C(=O)OC(C)(C)C)cc1 | ? | ? | 0.6% | -0.2% | -6.1% | 54.3%
CN(C(=S)NC(=O)c1ccc(Cl)cc1)C1CCCCC1 | ? | 10.4µM* | -2.8% | ? | 79.4µM* | -33.7%
O=C1N(Cc2cccnc2)C[C@@H]2C[C@@H](c3cccc(C(F)(F)F)c3)N3CCC[C@@]123 | ? | 10.4µM* | 0.7% | 6.5% | -20.3% | 73.2%
Cc1cccc(CNS(=O)(=O)c2csc(C(N)=O)c2)c1 | -16.5% | -10.3% | -7.6% | -0.7% | 20.3% | -17.2%
COc1ccc(OCC(=O)c2c(O)c3ccccc3oc2=O)cc1 | 9.4% | -2.7%[5.75 µM] | -3.1% | -12.6% | 31.6µM* | -24.7%
CC1Cc2ccccc2N1C(=O)CCNS(=O)(=O)c1cccc2nsnc12 (configuration not stated) | -11.4% | 2.62µM* | 2.4% | -6.9% | 6.1% | -10.7%
CCOC(=O)/C=C1\CC(C(=O)OCC)Oc2ccccc21 (configuration not stated) | . | . | -6.4% | . | . | -3.5%
Cc1ccccc1C(=O)Nc1ccccc1OCc1cc(=O)n2ccccc2n1 | . | . | . | -2.9% | 6.7% | .
Cc1cc(NS(=O)(=O)c2cn(C)c(C)n2)ccc1Br | . | . | . | 25.8% | -0.7% | .
Cc1cccc(C(=O)N2CCc3cc(CNC(=O)COc4ccc(Cl)cc4)ccc32)c1 | . | . | . | 10.5% | 2.9% | .

Compound activity from PubChem BioAssay.
